From PubChem BioAssay
MLL AF4-AF9 inh – inhibitors of AF4 peptide binding to AF9, primary screen, biochemical, AlphaScreen, biotin-AF4 peptide, FLAG-AF9, single point | Protein AF-9 (Homo sapiens), P42568 | inhibition, % at 10 µM | hit rate 0.47% among 350,000;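 active = every replicate reaching a set inhibition limit, whatever the replicate mean, cut at about 25% in these data; inconclusive = mean inhibition reaches that limit but some replicates miss it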;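 note: 0% = plate neutral control median and 100% = total signal loss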
RAD52 inh – RAD52 DNA annealing inhibitors, primary screen, biochemical, FRET, single point, set 2; inhibition, % at 18.7 µM; recombinant RAD52 DNA annealing, FRET fluorescence; AID 651710, 2012; DNA repair protein RAD52 homolog (Homo sapiens), P43351; hit rate 0.46% among 360,000;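 active = every replicate showing at least 50% inhibition; inconclusive = mean inhibition at least 50% but not in every replicate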
Target sequence (P43351 whole entry, looked up): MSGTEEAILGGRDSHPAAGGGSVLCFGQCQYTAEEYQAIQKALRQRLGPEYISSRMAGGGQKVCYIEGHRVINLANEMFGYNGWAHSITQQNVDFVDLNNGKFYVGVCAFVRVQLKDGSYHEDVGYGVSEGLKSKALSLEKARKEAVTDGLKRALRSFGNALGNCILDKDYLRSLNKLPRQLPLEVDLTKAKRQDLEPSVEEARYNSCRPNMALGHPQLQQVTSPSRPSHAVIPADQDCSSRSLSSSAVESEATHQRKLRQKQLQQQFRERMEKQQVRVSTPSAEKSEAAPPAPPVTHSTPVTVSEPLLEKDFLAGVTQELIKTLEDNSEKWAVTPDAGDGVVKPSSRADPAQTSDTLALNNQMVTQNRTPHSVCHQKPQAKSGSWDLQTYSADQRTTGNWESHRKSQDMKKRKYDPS
Casp6 inh – human caspase-6 inhibitors, primary screen, biochemical, VEID-R110 fluorescence, single point, set 2; P55212; inhibition, % at 12.5 µM; AID 686996, 2013; hit rate 0.53% among 350,000; purified caspase-6, Z-VEID-R110 cleavage fluorescence;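 active = mean inhibition across replicates at least about 35%, with every replicate also reaching that limit, limit read from the data; inconclusive = only one of the two criteria met; inactive = neither criterion met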;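 note: 0% = median of neutral control wells and 100% = no fluorescence left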
rRNA inh HTS – reduced GFP signal of wild-type E. coli, primary screen, bacterial rRNA inhibitor project, GFP/RFP fluorescence, OD600, single point; AID 720706, 2013; GFP signal change (wild-type ribosome), % (test concentration not listed); E. coli WT GFP vs humanized-ribosome RFP mutants, 24 h; hits give low values; DMSO median 0, no signal -100; hit rate 1.6% among 350,000;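 active = significant combined selectivity score with lowered wild-type GFP, culture density cut under 30%, mutant RFP and density less affected; inactive = any of these conditions unmet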
NSD2 HMT inh – NSD2 histone methyltransferase inhibitors, primary screen, biochemical, AlphaScreen, single concentration, set 2. inhibition, % at 12.5 µM. AID 743445, 2014. Histone-lysine N-methyltransferase NSD2 (Homo sapiens), O96028. NSD2 peptide methylation, 120 min. hit rate 0.54% among 310,000; in the data active = inhibition above about 50%
* = called active by the depositor. In the library only some 2.5% were active in any assay of this set; here they are far more common.

CCN(CC)CCN(C(=O)c1ccc2c(c1)CCCC2)c1nc2ccc(C)cc2s1 was read as MLL AF4-AF9 inh 11.5, RAD52 inh -10.6, Casp6 inh -6.2, rRNA inh HTS -28.5 and NSD2 HMT inh 0.7.
Cc1ccc(-n2nc(C)c3c(C)c(CCC(=O)Nc4ccc(CN5CCCC5)cc4)c(C)nc32)cc1 was read as MLL AF4-AF9 inh 27.0*, RAD52 inh -11.9, Casp6 inh -5.6, rRNA inh HTS -54.5 and NSD2 HMT inh 0.3.
`O=C(O)Cc1c[nH]c2ccccc12` gave MLL AF4-AF9 inh -3.2, RAD52 inh -18.6 and Casp6 inh -1.3.
O=C(C[n+]1ccc(/C=C/c2ccccc2)cc1)c1ccc2c(c1)OCCO2 was read as MLL AF4-AF9 inh 17.4, RAD52 inh 76.2*, Casp6 inh 10.3, rRNA inh HTS -9.7 and NSD2 HMT inh 48.1.
For O=c1[nH]c(C2CCN(S(=O)(=O)c3ccc4c(c3)OCCO4)CC2)nc2c1nnn2Cc1ccccc1F the results were MLL AF4-AF9 inh -6.8, RAD52 inh 8.2, Casp6 inh 0.8, rRNA inh HTS -27.8* and NSD2 HMT inh -2.9.
Cc1ccc(S(=O)(=O)N2[C@@H](c3ccccc3F)C(C(=O)O)=CC[C@H]2c2cccs2)cc1 was read as MLL AF4-AF9 inh -1.5, RAD52 inh -13.3, Casp6 inh 10.8 and rRNA inh HTS -16.4*.
Screening COc1ccc(S(=O)(=O)Nc2ccc3c(c2)C(=O)N([C@@H](C)CO)C[C@H](C)[C@H](CN(C)C(=O)CCCN(C)C)OCCCC[C@@H](C)O3)cc1 returned MLL AF4-AF9 inh -0.8, RAD52 inh 8.7, Casp6 inh 0.4 and rRNA inh HTS -0.4.
For COc1ccc(NC(=O)N2[C@@H]3CNC[C@H]2C3c2ccc(/C=C/c3ccccc3)cc2)cc1 (some centres undefined) the results were MLL AF4-AF9 inh 4.7, RAD52 inh 55.2*, Casp6 inh -1.0 and rRNA inh HTS -56.5.
For COc1ccc(CNc2cc(C)ccc2C)c(OC)c1OC the results were NSD2 HMT inh 0.7.
Screening Cc1ccc2nc(/C(C#N)=C/c3ccc(O)c(O)c3)[nH]c2c1 returned MLL AF4-AF9 inh 0.5, RAD52 inh -31.8, Casp6 inh 20.1, rRNA inh HTS 6.7 and NSD2 HMT inh 94.1*.
Screening Nc1cc2c3c(cccc3c1)C(=O)N(CCN1CCCC1)C2=O returned MLL AF4-AF9 inh 1.5, RAD52 inh 3.4, Casp6 inh -8.8, rRNA inh HTS 3.9 and NSD2 HMT inh 13.3.
Screening O=C(c1cccc(F)c1)N1CCCCN2[C@H](CO)[C@@H](c3ccc(-c4ccc(F)cc4)cc3)[C@H]2C1 returned MLL AF4-AF9 inh 1.6, RAD52 inh 38.4 and Casp6 inh -1.4.
O=C(Nc1ccc2c(c1)OCO2)N[C@@H]1CC[C@H](CCNC(=O)C2CCOCC2)O[C@@H]1CO was read as MLL AF4-AF9 inh -0.9, RAD52 inh 3.8, Casp6 inh -8.2 and rRNA inh HTS -0.8.
`O=C(NNS(=O)(=O)c1ccc(Cl)cc1)c1cc(-c2ccccc2)nc2ccccc12` gave MLL AF4-AF9 inh 6.3, RAD52 inh -28.3, Casp6 inh -2.7, rRNA inh HTS -30.8* and NSD2 HMT inh 0.7.
For CN1c2ccc(-c3cccc(F)c3)cc2[C@H]2[C@H](CCN2C(=O)C2CCC2)[C@H]1CO the results were MLL AF4-AF9 inh 28.0*, RAD52 inh -2.0 and rRNA inh HTS -48.5.
For O=S(=O)(NCC[C@H]1CC[C@H](NS(=O)(=O)c2ccccc2Cl)[C@H](CO)O1)c1ccc(Cl)cc1 the results were MLL AF4-AF9 inh -3.6, RAD52 inh -10.8, Casp6 inh 1.4 and rRNA inh HTS 2.2.
`CNC[C@H]1Oc2ccc(NC(=O)Nc3cccc4ccccc34)cc2C(=O)N([C@@H](C)CO)C[C@H]1C` gave MLL AF4-AF9 inh 1.4, RAD52 inh -2.3, Casp6 inh 3.1 and rRNA inh HTS 1.8.
`NC(=O)N/N=C/c1sc(N2CCCCC2)nc1-c1cccs1` gave MLL AF4-AF9 inh 30.4*, RAD52 inh -5.8, Casp6 inh 9.3, rRNA inh HTS 5.9 and NSD2 HMT inh 12.2.
`O=C(Nc1cc(S(=O)(=O)N2CCOCC2)ccc1N1CCCC1)c1ccccc1F` gave MLL AF4-AF9 inh -4.7, RAD52 inh -36.6, Casp6 inh 1.5, rRNA inh HTS 12.6 and NSD2 HMT inh 17.9.
`O=C(CSc1n[nH]c(-c2ccco2)n1)Nc1ccccc1F` gave MLL AF4-AF9 inh -3.2, RAD52 inh 1.3, Casp6 inh 46.5*, rRNA inh HTS -2.0 and NSD2 HMT inh 1.9.
For O=C(NC1CCCC1)[C@H]1[C@H](CO)[C@H]2Cn3c(ccc(-c4cccnc4)c3=O)[C@H]2N1CC1CC1 the results were MLL AF4-AF9 inh 0.3, RAD52 inh -18.2, Casp6 inh 1.8 and rRNA inh HTS -2.0.
O=C(Cc1cccc2ccccc12)NC1CCCCCC1 was read as NSD2 HMT inh -1.9.
Screening O=C(/C=C/c1cccc([N+](=O)[O-])c1)NCCSCc1ccc(Cl)cc1 returned MLL AF4-AF9 inh -7.2, RAD52 inh 7.8, Casp6 inh 1.7, rRNA inh HTS -20.4* and NSD2 HMT inh -1.0.
`CCN(CC)c1ccc2nc3ccc(N)cc3[n+](-c3ccccc3)c2c1` gave MLL AF4-AF9 inh 49.8*, RAD52 inh -308.9, Casp6 inh 28.8, rRNA inh HTS 0.5 and NSD2 HMT inh 71.8*.
`C[C@@H]1CCCCO[C@@H](CN(C)C)[C@H](C)CN([C@H](C)CO)C(=O)c2cc(NC(=O)Nc3ccc(C(F)(F)F)cc3)ccc2O1` gave MLL AF4-AF9 inh 6.6, RAD52 inh 50.0*, Casp6 inh 1.1 and rRNA inh HTS -58.7.
For CC(C)c1ccc(-c2nnc(SCC(=O)NC3CC3)n2C)cc1 the results were MLL AF4-AF9 inh -2.7, RAD52 inh -0.2, Casp6 inh 52.9*, rRNA inh HTS 2.6 and NSD2 HMT inh -2.5.
Screening C[C@@H]1CCCCO[C@@H](CN(C)C)[C@@H](C)CN([C@H](C)CO)C(=O)c2cc(NC(=O)Nc3ccc(C(F)(F)F)cc3)ccc2O1 returned MLL AF4-AF9 inh 2.2, RAD52 inh 53.8*, Casp6 inh -3.0 and rRNA inh HTS -27.6.
For Cc1ccc(CSc2[nH]c(=O)ncc2C)cc1 the results were MLL AF4-AF9 inh -18.4, RAD52 inh -5.8, Casp6 inh 1.3, rRNA inh HTS -18.7* and NSD2 HMT inh 0.9.
Screening Cc1ccc(CSc2nnc(CCNC(=O)OC(C)(C)C)o2)cc1 returned MLL AF4-AF9 inh -3.0, RAD52 inh -1.5, Casp6 inh -3.0, rRNA inh HTS -24.9* and NSD2 HMT inh -4.3.
